# Assay outcomes: PubChem, several laboratories
# In the library only some 2.1% were active in any assay of this set; here they are far more common.
# Calb FLC = C. albicans growth modulation with fluconazole | AID 1979 | C. albicans CaCi-2 (fluconazole-resistant clinical isolate) + fluconazole, Alamar Blue growth, 48 h | growth inhibition, % (concentration not given with the values) | 300,000 compounds, 0.57% hits;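 active means growth inhibition above about 58% in most replicates, limit read from the data, passing the limit was not always enough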;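 further: all wells also contain fluconazole at 8 µg/ml as a sub-toxic cotreatment; 0% = median of DMSO wells and 100% = median of geldanamycin control wells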
# Rin1 Abl inh = inhibitors of human Rin1-Abl protein interaction. P00519+Q13671. TR-FRET Rin1/Abl binding, biochemical. inhibition, % at 7.35 µM. 360,000 compounds, 0.4% hits. AID 588664; in the data active means inhibition above about 5%, passing the limit was not always enough
# Target sequence (P00519 whole entry, looked up): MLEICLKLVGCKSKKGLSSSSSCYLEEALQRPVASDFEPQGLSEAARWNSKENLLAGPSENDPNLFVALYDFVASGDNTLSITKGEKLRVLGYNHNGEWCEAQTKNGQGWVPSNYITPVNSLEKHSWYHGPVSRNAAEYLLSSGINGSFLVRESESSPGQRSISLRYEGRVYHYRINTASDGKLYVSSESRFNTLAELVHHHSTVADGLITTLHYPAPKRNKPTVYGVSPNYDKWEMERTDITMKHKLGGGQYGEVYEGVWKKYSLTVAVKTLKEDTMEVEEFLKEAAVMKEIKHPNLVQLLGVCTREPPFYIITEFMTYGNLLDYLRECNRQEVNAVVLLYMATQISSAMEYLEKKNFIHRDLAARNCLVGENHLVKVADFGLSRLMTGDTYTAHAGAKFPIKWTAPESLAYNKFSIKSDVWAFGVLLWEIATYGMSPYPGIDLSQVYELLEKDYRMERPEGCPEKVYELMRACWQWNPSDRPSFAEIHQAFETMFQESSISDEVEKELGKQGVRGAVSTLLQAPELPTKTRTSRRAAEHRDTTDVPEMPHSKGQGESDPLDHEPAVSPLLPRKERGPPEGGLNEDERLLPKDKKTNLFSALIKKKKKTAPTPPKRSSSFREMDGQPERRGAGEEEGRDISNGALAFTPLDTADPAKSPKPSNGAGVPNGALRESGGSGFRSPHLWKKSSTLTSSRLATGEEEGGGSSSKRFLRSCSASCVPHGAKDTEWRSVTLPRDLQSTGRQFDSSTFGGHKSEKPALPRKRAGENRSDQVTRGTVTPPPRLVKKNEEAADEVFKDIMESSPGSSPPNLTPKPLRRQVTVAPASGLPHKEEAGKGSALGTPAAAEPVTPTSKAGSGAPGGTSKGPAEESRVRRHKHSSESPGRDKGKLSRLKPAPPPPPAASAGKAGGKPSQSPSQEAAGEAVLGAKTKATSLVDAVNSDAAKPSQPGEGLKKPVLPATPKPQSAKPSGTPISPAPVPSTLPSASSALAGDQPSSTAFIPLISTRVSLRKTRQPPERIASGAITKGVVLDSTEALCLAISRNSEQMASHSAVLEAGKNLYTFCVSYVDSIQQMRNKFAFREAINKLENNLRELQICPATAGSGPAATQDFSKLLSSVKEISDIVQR
# Target sequence (Q13671 whole entry, looked up): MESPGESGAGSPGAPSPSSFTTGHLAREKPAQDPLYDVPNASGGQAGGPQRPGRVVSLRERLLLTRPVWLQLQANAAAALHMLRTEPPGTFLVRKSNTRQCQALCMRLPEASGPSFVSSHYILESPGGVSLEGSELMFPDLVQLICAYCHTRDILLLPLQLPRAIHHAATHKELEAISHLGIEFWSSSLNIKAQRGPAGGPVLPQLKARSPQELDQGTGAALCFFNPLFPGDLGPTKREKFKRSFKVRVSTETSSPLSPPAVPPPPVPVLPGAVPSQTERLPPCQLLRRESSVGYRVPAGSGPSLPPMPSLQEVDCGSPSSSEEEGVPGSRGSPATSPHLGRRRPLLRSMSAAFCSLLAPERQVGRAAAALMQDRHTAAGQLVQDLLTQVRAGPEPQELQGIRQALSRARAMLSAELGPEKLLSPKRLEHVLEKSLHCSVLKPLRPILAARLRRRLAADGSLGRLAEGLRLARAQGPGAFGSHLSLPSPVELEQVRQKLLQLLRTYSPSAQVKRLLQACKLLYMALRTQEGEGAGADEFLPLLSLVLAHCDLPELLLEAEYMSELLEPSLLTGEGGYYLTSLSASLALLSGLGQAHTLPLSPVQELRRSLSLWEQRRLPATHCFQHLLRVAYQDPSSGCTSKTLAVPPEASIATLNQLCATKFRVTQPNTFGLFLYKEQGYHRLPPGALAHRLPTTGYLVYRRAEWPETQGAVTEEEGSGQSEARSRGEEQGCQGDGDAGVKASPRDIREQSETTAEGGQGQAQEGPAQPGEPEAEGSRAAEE
# PfM18AAP inh-1 = PfM18AAP enzyme inhibition; recombinant PfM18AAP, H-Glu-NHMec fluorogenic cleavage; inhibition, % at 7.35 µM; 290,000 compounds, 1.2% hits; AID 1822;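 active means inhibition above the campaign mean inhibition over all tested compounds plus 3 SD, cut at about 28% in these data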;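 further: 0% = plate median of test compound wells and 100% = 2 mM ZnCl2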
# CTSL1 counter-1 = blocks F. hepatica cathepsin L1 in PFM18AAP counter-screen. AID 1906. recombinant F. hepatica cathepsin L1, Z-Leu-Arg-MCA fluorescence. 300,000 compounds, 0.49% hits. inhibition, % at 5.96 µM;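 active means inhibition above the mean of all tested compounds plus 3 SD, set per screening campaign, cut at about 17% in these data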;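 further: 0% = plate median of test compound wells and 100% = 1 µM Z-Phe-Ala-diazomethylketone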
# PfM18AAP inh-2 = confirmation of Plasmodium falciparum M18 aspartyl aminopeptidase inhibitors; inhibition, % at 7.35 µM; shares compounds with PfM18AAP inh-1; 2,400 compounds, 28% hits; recombinant PfM18AAP, H-Glu-NHMec fluorogenic cleavage;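 active means mean inhibition over replicate wells above the hit cutoff set for the earlier primary screen, cut at about 29% in these data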;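 further: 0% = median of test compound wells and 100% = 2 mM ZnCl2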
# CTSL1 counter-2 = Cathepsin L (human) inhibition, confirmation. shares compounds with PfM18AAP inh-1. purified cathepsin L1, Z-Leu-Arg-MCA fluorescence. inhibition, % at 5.96 µM. 2,400 tested, under 10 active;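 active means average inhibition across replicates above the hit cutoff set in the earlier primary screen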;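 further: 0% = median of test compound wells and 100% = Z-Phe-Ala-diazomethylketone 1 µM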
# * hit, by the source's call; . = not tested or not shown.
SMILES,Calb FLC,Rin1 Abl inh,PfM18AAP inh-1,CTSL1 counter-1,PfM18AAP inh-2,CTSL1 counter-2
COc1cccc(C(=O)NNC(=O)Cc2csc(N)n2)c1,26.9,-2.6,35.7*,0.3,-38.8,-4.0
C/C(=C/c1oc2ccc(O)cc2c1[N+](=O)[O-])N(C)C,4.2,-11.4,37.5*,-0.5,-22.6,8.4
CCc1cccc(NC(=O)C2CCCN2S(=O)(=O)c2ccc3c(c2)CC(C)N3C(C)=O)c1 (centres undefined),3.6,2.3,1.8,-1.4,.,.
N#Cc1c(Cl)nsc1NN,51.9,3.4,39.1*,8.7,29.2*,-1.1
CC(C)=CCc1c(-c2ccc(O)cc2O)oc2c3c(cc(O)c2c1=O)OC(C)(C)C=C3,16.5,.,.,3.0,.,.
O=C(CSc1nnc(-c2ccccc2)o1)Nn1cnnc1,-14.3,-0.2,72.1*,-0.2,72.6*,1.0
O=C(Nc1ccc(F)c(Cl)c1)Nn1cnnc1,-6.4,0.2,76.1*,0.8,60.1*,-0.7
COc1ccccc1N1CCN(CCCOc2ccc(F)cc2)CC1,-16.7,2.5,6.4,-1.3,.,.
O=C(NC(=S)Nn1cnnc1)c1cccc(Br)c1,17.2,2.1,69.1*,-1.3,87.3*,0.6
O=C(O)[C@@H]1[C@@H]2C[C@@H]2CN1c1ncccc1[N+](=O)[O-],4.0,5.2,13.4,2.3,.,.
O=C(NCc1ccco1)c1cc2cc(Br)ccc2o1,-7.7,-2.6,32.6*,2.0,-13.1,-2.9
O=C(COc1ccc(Cl)cc1)Nc1nc(-c2ccncc2)cs1,9.0,0.6,34.6*,3.4,-27.6,3.9
COc1cc(C2C(C#N)=C(N)OC3=C2C(=O)CCC3)c([N+](=O)[O-])cc1OC (centres undefined),5.5,-1.5,39.7*,-2.3,-19.9,2.5
CCCCCCOc1ccc(C(=O)O)cc1,16.0,-3.8,-5.6,0.6,.,.
O=C(Nc1ccc(NS(=O)(=O)c2ccccc2)cc1)c1ccccc1Cl,.,0.5,.,.,.,.
O=C(NNc1cc(Cl)ccc1Cl)c1cccs1,-0.9,1.0,51.9*,-1.0,27.7,-0.7
COC(=O)N/N=C/c1ccc(-c2ccc(C)c(Cl)c2)o1,25.0,-1.2,4.3,-0.5,.,.
CC(O)C(NS(=O)(=O)c1ccc(Cl)cc1)C(=O)OCC(=O)c1ccc2c(c1)NC(=O)CO2 (centres undefined),.,-1.2,.,.,.,.
O=C(/C=C/c1ccccc1F)c1cccc([N+](=O)[O-])c1,2.9,-3.4,33.9*,-2.8,3.6,4.9
N#Cc1c(N)sc2c1CCCCCC2,-2.4,-2.1,42.7*,-1.1,-6.3,-0.4
Nc1c(C(=O)c2ccc(Cl)cc2)sc2nsc(SCCN3CCOCC3)c12,1.9,-0.9,33.7*,3.6,-28.1,4.5
COCCCNc1nc2ccccc2nc1NS(=O)(=O)c1ccc(OC)cc1,-2.8,-4.6,2.7,2.9,.,.
CCC(C)(C#CCN1CCCCC1)OCCC#N (centres undefined),7.6,-3.4,-1.1,-6.2,.,.
CN(CCc1ccccc1)C(=O)c1ccc(NC(=O)Cc2ccc(NC(=O)C3CCCN(C(=O)c4ccccc4)C3)cc2)cc1 (centres undefined),.,-3.4,.,.,.,.
O=C(COc1ccc(C(=S)N2CCOCC2)cc1Cl)Nc1ccccc1Cl,1.6,1.0,42.2*,-1.1,-18.7,0.7
SMILES,Calb FLC,Rin1 Abl inh,PfM18AAP inh-1,CTSL1 counter-1,PfM18AAP inh-2,CTSL1 counter-2
CC1=CC(C)(C)N(C(=O)CSc2ncn[nH]2)c2ccc(C)cc21,-7.6,0.8,56.4*,-2.2,-30.8,3.6
O=c1cc(CN2CCOCC2)c2ccc(O)c(O)c2o1,0.4,1.7,35.7*,-2.1,9.2,-4.4
COc1ccc(CNCc2cc3c(cc2[N+](=O)[O-])OCO3)cc1,8.6,-1.2,38.3*,7.6,-14.8,-1.5
CO/N=C(\C(=O)O)c1csc(NN=C(C)C)n1,34.3,0.7,40.7*,-1.2,-16.2,-3.6
C=CCn1c(NS(=O)(=O)c2ccccc2)c(S(=O)(=O)c2ccc(C)cc2)c2nc3ccccc3nc21,10.9,0.8,1.2,0.6,.,.
Nc1ncnc(Oc2cccc3cccnc23)c1[N+](=O)[O-],-3.4,0.8,4.7,0.4,.,.
COC(=O)c1sccc1NC(=O)CSCCc1ccncc1,9.6,1.4,4.3,-2.1,.,.
Nc1cc(=O)[nH]c(SCC(=O)N2CCCC2)n1,.,4.5,.,.,.,.
CCCCN1CC2=C(C1=O)C(c1ccc(O)cc1)NC(=O)N2C (centres undefined),1.5,-0.3,-1.3,-0.3,.,.
S=c1[nH]c(-c2ccccc2)cn1/N=C/c1cccnc1,-4.9,-2.0,62.0*,0.5,56.6*,-4.2
CC(=O)N1CCN(Cc2nc3cc(NC(=O)c4cccc(Br)c4)ccc3n2C)CC1,1.7,-2.1,-1.5,-1.7,.,.
COC(=O)/C=C1\SC(N2CCOCC2)=C(c2ccc(OC)cc2)C1=O,-4.3,-0.9,47.1*,4.6,32.4*,-1.2
Cc1ccc(S(=O)(=O)N2CCCC2C(=O)NCc2ccccc2F)cc1 (centres undefined),-2.2,-0.3,-0.9,-1.5,.,.
Cc1onc(-c2c(Cl)cccc2Cl)c1NC(=O)NNc1ccccn1,-10.0,3.1,40.4*,-2.8,13.0,3.1
Cc1ccc(C(=O)Nn2cnnc2)cc1Cl,-3.7,0.7,47.1*,-24.4,33.1*,1.0
O=C1/C(=C/c2ccco2)SC(=S)N1CCC(=O)N1CCCCC1CCO (centres undefined),28.0,-5.2,31.8*,6.2,-26.4,1.4
O=C1NN(c2ccccc2)C(=O)C1=Cc1ccccc1O,.,1.3,.,.,.,.
O=C1c2ccccc2NC(c2ccc(O)c(O)c2)N1c1ccccc1Cl (centres undefined),8.7,-0.7,57.1*,-4.9,56.5*,-2.2
COC(=O)c1ccccc1NC(=O)C/C(C)=N/NC(=O)CC#N,34.1,1.5,37.8*,7.0,-47.2,5.8
Cc1ccc(-n2c(N)c(C(=O)N3CCN(C)CC3)sc2=S)cc1,6.8,-3.3,58.7*,-0.7,19.2,0.8
Cc1cc(C)c2nc(NNC(=O)c3ccc(S(=O)(=O)N4CCc5ccccc5C4)cc3)sc2c1,0.1,-2.5,35.9*,0.5,-44.9,2.7
COc1ccccc1CN1CC(C(=O)NCCSc2nnnn2C)CCC1=O (centres undefined),-1.0,-0.7,-1.6,0.5,.,.
C=CCn1c(-c2ccc(N)cc2)nc2ccccc21,1.0,-1.9,-0.4,-0.6,.,.
O=C1S/C(=C\C=C\c2ccco2)C(=O)N1c1ccccc1,0.0,-1.5,15.2,-0.5,.,.
O=c1cc(CN2CCN(Cc3ccccc3)CC2)c2ccc(O)c(O)c2o1,88.0*,5.3,48.2*,-6.2,8.6,-5.0
NS(=O)(=O)c1ccc(NC(=S)NNC(=O)c2ccc(Br)o2)cc1,1.5,-3.8,33.0*,-1.4,-2.4,-1.2
COc1ccccc1C1CCN(c2ccc(CO)cc2[N+](=O)[O-])CC1,23.0,-1.9,-12.4,-2.0,.,.
O=[N+]([O-])c1ccc(NN=Cc2ccccc2)nc1,.,2.2,.,.,.,.
COc1cc(/C=C2\N=C(c3c(-c4ccccc4)noc3C)OC2=O)ccc1OC(C)=O,18.5,-4.0,-10.7,1.1,.,.
CCCC(C)c1nnc(NC(=O)C2CC(=O)N(CCc3ccc(F)cc3)C2)s1 (centres undefined),1.1,0.5,40.6*,0.9,-8.5,-0.1
